Measurements as given in the antibiotic and cytotoxicity screens of Wong et al. (2023).
Out of some 39,000 compounds screened, about 1,500 (3.8%) were called active. Many of the other results were omitted from the sample, so actives are more common in it than they were.

system: HSkMC (human skeletal muscle cells); experiment: cytotoxicity call (relative viability < 0.9); settings: 10 µM

SMILES	cytotoxicity call
CCCCCCCCCCCCCCCC(=O)OC[C@H](NC(=O)C(Cl)Cl)[C@H](O)c1ccc([N+](=O)[O-])cc1	inactive
CCCCc1nc(-c2ccc(OCCCN(CC)CC)cc2)cn1-c1ccc(Oc2ccc(Cl)cc2)cc1	active
Cc1ccc(S(=O)(=O)Nc2ccc3c(c2)C(=O)N([C@H](C)CO)C[C@@H](C)[C@H](CN(C)Cc2ccc(Oc4ccccc4)cc2)O3)cc1	active
C[C@@H]1CN([C@@H](C)CO)S(=O)(=O)c2ccc(C#C[C@@H](C)O)cc2O[C@H]1CN(C)C(=O)c1ccncc1	inactive
CCC(=O)Nc1nc2[nH]c(COC)cc(=O)n2n1	inactive
C[C@@H]1CN([C@H](C)CO)C(=O)c2cc(NC(=O)Nc3ccc(C(F)(F)F)cc3)ccc2O[C@@H](C)CCCCO[C@H]1CN(C)Cc1ccc2c(c1)OCO2	active
COc1ccc(NC(=O)N(C)C[C@H]2Oc3c(NC(=O)Nc4cccc5ccccc45)cccc3C(=O)N([C@@H](C)CO)C[C@@H]2C)cc1	active
C[C@@H]1CN([C@H](C)CO)C(=O)Cc2cc(NC(=O)Nc3ccc4c(c3)OCO4)ccc2O[C@H]1CN(C)Cc1ccc(C(F)(F)F)cc1	active
C=CC[C@@H](CC(=O)N(CCO)Cc1ccccc1)C(=O)N[C@@H](COC(=O)[C@H](CC=C)CC(=O)OC(C)(C)C)Cc1c[nH]c2ccccc12	inactive
CCCCOc1cc(C(=O)NCCN(CC)CC)c2ccccc2n1.Cl	inactive
CCC[C@@H](O)C#Cc1cnc2c(c1)C(=O)N([C@H](C)CO)C[C@H](C)[C@H](CN(C)C(=O)Nc1ccc(F)cc1)O2	inactive
O=C(NCc1csnn1)c1csnn1	inactive
C[C@@H]1CN([C@@H](C)CO)C(=O)Cc2cc(NC(=O)CCN3CCOCC3)ccc2O[C@H]1CN(C)S(=O)(=O)c1cccs1	inactive
COc1ccc(NC(=O)Nc2cccc3c2O[C@@H](CN(C)Cc2ccc(C(F)(F)F)cc2)[C@H](C)CN([C@@H](C)CO)C3=O)cc1	inactive
C[C@H](CO)N1C[C@H](C)[C@H](CN(C)C(=O)Nc2ccc(C(F)(F)F)cc2)Oc2c(NC(=O)Nc3ccc4c(c3)OCO4)cccc2C1=O	inactive
C[C@H]1CN([C@@H](C)CO)C(=O)Cc2cc(NC(=O)CCN3CCOCC3)ccc2O[C@@H]1CN(C)Cc1ccc(C(=O)Nc2ccccc2N)cc1	inactive
C[C@H](CO)N1C[C@H](C)[C@@H](CN(C)Cc2ccc(Oc3ccccc3)cc2)Oc2ccc(NC(=O)Nc3ccc4c(c3)OCO4)cc2CC1=O	active
COc1ccc(S(=O)(=O)Nc2ccc3c(c2)C(=O)N([C@H](C)CO)C[C@@H](C)[C@H](CN(C)C(=O)Nc2ccc4c(c2)OCO4)OCCCC[C@@H](C)O3)cc1	inactive
C[C@H](CO)N1C[C@H](C)[C@H](CN(C)C(=O)Nc2ccc(F)cc2)Oc2ccc(NC(=O)Cn3cnnn3)cc2C1=O	inactive
COc1ccc(S(=O)(=O)N(C)C[C@H]2Oc3ccc(NC(=O)Cc4ccccc4)cc3C(=O)N([C@@H](C)CO)C[C@@H]2C)cc1	inactive
Cc1ccccc1S(=O)(=O)N1C[C@H](O)COC[C@@H]2O[C@@H](CC(=O)N3CCN(C)CC3)CC[C@H]21	inactive
C[C@@H]1CCCCO[C@@H](CN(C)C(=O)Nc2cccc3ccccc23)[C@@H](C)CN([C@H](C)CO)C(=O)c2cc(NC(=O)Nc3cccc4ccccc34)ccc2O1	inactive
